Screening data as filed in PubChem.
An excerpt weighted towards active compounds, which were near 9.4% of everything screened.
FLuc modulator – qHTS profiling assay for firefly luciferase inhibitor/activator using purifed enzyme and Km concentrations of substrates (counterscreen for miR-21 project). Luciferin 4-monooxygenase (Photinus pyralis), P08659. Potency, µM (series often up to 57.5 µM), most hits filed as inhibitors. purified FLuc, Km substrates, luminescence inhibition. actives 6.9% (n = 360,000); further: nearly all actives have a fitted effect of over 55% in size
Target sequence (P08659 whole entry, looked up): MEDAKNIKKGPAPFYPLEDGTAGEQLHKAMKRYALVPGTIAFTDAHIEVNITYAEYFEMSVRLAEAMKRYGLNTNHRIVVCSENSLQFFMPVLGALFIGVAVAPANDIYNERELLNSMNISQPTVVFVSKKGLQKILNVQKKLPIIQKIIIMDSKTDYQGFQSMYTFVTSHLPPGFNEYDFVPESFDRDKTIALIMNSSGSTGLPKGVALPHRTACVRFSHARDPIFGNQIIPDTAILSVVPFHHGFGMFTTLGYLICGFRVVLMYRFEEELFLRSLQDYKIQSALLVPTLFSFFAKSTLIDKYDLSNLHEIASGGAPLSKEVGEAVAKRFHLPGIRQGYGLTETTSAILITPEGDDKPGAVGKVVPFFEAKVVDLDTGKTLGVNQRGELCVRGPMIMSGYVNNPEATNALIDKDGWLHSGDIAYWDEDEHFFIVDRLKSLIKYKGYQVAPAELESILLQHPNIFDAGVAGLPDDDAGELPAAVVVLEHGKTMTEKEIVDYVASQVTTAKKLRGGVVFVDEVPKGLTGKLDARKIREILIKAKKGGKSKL
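Purified P. pyralis luciferase (10nM final) with 10uM D-luciferin and 10uM ATP (Km levels) in 50mM Tris acetate pH 7.5, 10mM Mg acetate, 0.01% Tween-20, 0.05% BSA; qHTS 6-point titration, ~60 µM downward; luminescence read.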
SMN2 splice up – qHTS Assay for Enhancers of SMN2 Splice Variant Expression. HEK293 SMN2-luciferase splicing reporter, luminescence, 30-36 h. Potency, µM (highest dose often 46.1 µM), most hits filed as activators. actives 2.8% (n = 210,000); further: nearly all actives have a fitted effect of over 55% in size
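HEK293 cells carry an SMN2 […]–luciferase reporter in which exon 7 inclusion puts luciferase in frame. Cells were plated 10-12 h before compound addition, then incubated 30-36 h at 37C. ONE-Glo luminescence was read; sodium butyrate at 4.5 mM final served as control.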
NPC1 promoter act – qHTS Assay for NPC1 Promoter Activators | Huh7 NPC1 promoter luciferase reporter, 24 h | Potency, µM (doses to about 9.22 µM), usual class: activators | actives 2.4% (n = 320,000); further: nearly all actives have a fitted effect of over 60% in size
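Stable NPC1-promoter luciferase Huh7 line; cpd (DMSO) 24 h, 37 °C, 5% CO2; Amplite luciferase reagent 10 min RT; luminescence readout. qHTS format.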
ELG1 DNA repair – qHTS screen for small molecules that inhibit ELG1-dependent DNA repair in human embryonic kidney (HEK293T) cells expressing luciferase-tagged ELG1; Potency, µM (series often up to 46.1 µM), usual class: inhibitors; HEK293T ELG1-luciferase reporter, luminescence, 16 h; DNA damage induced by 5-fluorouridine; AID 504467, 2011; actives 2.3% (n = 330,000); further: nearly all actives have a fitted effect of over 55% in size
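Step one: seed 2,000 cells per well. Step two: pin-transfer compound or DMSO alongside 5-fluorouridine. Step three: incubate 16 hr, 37 °C, 5% CO2. Step four: add ONE-Glo, wait 30 min, read luminescence.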
Rab9 promoter act – qHTS Assay for Rab9 Promoter Activators; Huh7 Rab9 promoter-luciferase reporter, luminescence, 24 h; Potency, µM (titrated, usually from 9.22 µM), most hits filed as activators; actives 2.8% (n = 320,000); further: nearly all actives have a fitted effect of over 60% in size
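Cell-based reporter: Huh7 stable for Rab9 promoter-driven luciferase, plated in reduced-serum medium with 10% FBS at 1500 cells/well, compound-treated 24 h at 37 °C, luminescence read after 10 min reagent.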
ELG1 genotox – qHTS screen for small molecules that induce genotoxicity in human embryonic kidney (HEK293T) cells expressing luciferase-tagged ELG1; HEK293T ELG1-luciferase reporter, luminescence, 16 h; Potency, µM (highest dose often 46 µM), usual class: activators; actives 1.3% (n = 330,000); AID 504466, 2011; further: nearly all actives have a fitted effect of over 60% in size
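Reporter readout depends on ELG1 protein level, which increases with genetic stress. After 16 hr compound exposure at 37 °C, luciferase activity was quantified using ONE-Glo.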
Numbers stand for hits. The call rests on the fitted dose curve; in most records, active means well fitted curve in the direction sought with a large enough effect; inconclusive means small, poorly fitted or top-dose-only effect, or another doubt; inactive means no such curve, though single readings can be large; an effect the other way counts as inactive or inconclusive.

How did Cc1cccc(NC(=O)CSCC(=O)N=c2sccn2C)c1 do in these assays?
FLuc modulator: inactive; NPC1 promoter act: inactive; ELG1 DNA repair: inactive; Rab9 promoter act: inactive; ELG1 genotox: inactive

Results for CCOC(=O)c1ccc(N=c2ssnc2Cl)cc1 ?
FLuc modulator: inconclusive; SMN2 splice up: inactive; NPC1 promoter act: inactive; ELG1 DNA repair: inactive; Rab9 promoter act: inactive; ELG1 genotox: inactive

Results for Brc1cc(Br)c2nc(-c3cccs3)ccc2c1 ?
FLuc modulator: 9.53µM; SMN2 splice up: 11.2µM; NPC1 promoter act: inactive; ELG1 DNA repair: inconclusive; Rab9 promoter act: inconclusive; ELG1 genotox: 11.2µM

What do the screens show for `Cc1cc(NC(=O)c2cccs2)ncc1NC(=O)C(C)(C)C`?
FLuc modulator: 11µM; NPC1 promoter act: 0.89µM; ELG1 DNA repair: inconclusive; Rab9 promoter act: 1.4µM; ELG1 genotox: 4.1µM

What do the screens show for `Cc1ccccc1Nc1oc(-c2ccccc2)nc1-c1cccc2ccccc12`?
SMN2 splice up: inactive

How did COc1ccc(C(=O)/C=C/c2ccc(O)cc2)c2c1CC(O)C(C)(C)O2 (stereo not drawn) do in these assays?
ELG1 DNA repair: 23.1µM; ELG1 genotox: inactive

What do the screens show for `CCCNC(=O)Cn1nc(-c2ccc(C)c(C)c2)c2cnc3ccc(OC)cc3c21`?
FLuc modulator: inactive

What do the screens show for `CCOC(=O)CNC(=O)c1sc(NC(=O)c2ccccc2F)nc1C`?
FLuc modulator: 11µM; NPC1 promoter act: inconclusive; ELG1 DNA repair: inconclusive; Rab9 promoter act: inconclusive; ELG1 genotox: 9.2µM

How did CNC(=O)c1c(NC(=O)c2cc(=O)c3cc(C)c(C)cc3o2)sc2c1CCCC2 do in these assays?
FLuc modulator: inactive; SMN2 splice up: inactive

What do the screens show for `CC(=O)N1c2ccc(S(=O)(=O)NCC3CCC(C(=O)Nc4cccc(F)c4)CC3)cc2CC1C` (stereo not drawn)?
FLuc modulator: inactive

Results for Cc1ccn2cc(-c3cccc([N+](=O)[O-])c3)nc2c1 ?
FLuc modulator: 0.67µM; SMN2 splice up: 1.8µM; NPC1 promoter act: 0.56µM; ELG1 DNA repair: inconclusive; Rab9 promoter act: inconclusive; ELG1 genotox: 0.46µM

Results for COc1ccc(OCC(=O)Nc2cc(-c3nc4ccccc4o3)ccc2Cl)cc1 ?
FLuc modulator: inactive; SMN2 splice up: inactive

What do the screens show for `Cn1cc(Br)c(C(=O)N/N=C/c2cc3c(cc2Cl)OCO3)n1`?
FLuc modulator: 6µM; NPC1 promoter act: 2.8µM; ELG1 DNA repair: inconclusive; Rab9 promoter act: inconclusive; ELG1 genotox: inconclusive

How did CNC(=O)C1CCCN(c2nnc(C)c3c(C)n(-c4ccccc4)nc23)C1 (stereo not drawn) do in these assays?
FLuc modulator: inactive

Results for COc1ccc(C2=NN(c3nc(C(=O)O)cs3)C(O)(C(F)(F)F)C2)c(OC)c1 (stereo not drawn) ?
FLuc modulator: 10.7µM; SMN2 splice up: inactive; NPC1 promoter act: inactive; ELG1 DNA repair: inconclusive; Rab9 promoter act: inactive; ELG1 genotox: inactive

How did CCc1ccccc1NC(=O)c1ccc2c(c1)CCCN2S(C)(=O)=O do in these assays?
FLuc modulator: inactive; SMN2 splice up: inactive

What do the screens show for `CCN=C1NN=C(c2cc(C)n(CCc3ccccc3)c2C)CS1`?
FLuc modulator: inactive; SMN2 splice up: inactive; NPC1 promoter act: inactive; ELG1 DNA repair: inactive; Rab9 promoter act: inactive; ELG1 genotox: inconclusive

Results for Cc1cc(C(=O)NCC(=O)OCC(=O)N(C(C)C)C(C)C)ccc1[N+](=O)[O-] ?
FLuc modulator: inactive; SMN2 splice up: 13µM; NPC1 promoter act: inactive; ELG1 DNA repair: inactive; Rab9 promoter act: inactive; ELG1 genotox: inactive

What do the screens show for `Cc1cc2nc(-c3cccc(NC(=O)C(C)C)c3C)oc2cc1C`?
FLuc modulator: 0.48µM
